Screening results as filed in PubChem BioAssay.
MCF10A rereplic: induces DNA re-replication in MCF 10a normal breast cells; 350,000 compounds, 2.9% hits; Potency, µM (doses to about 46.1 µM), for inactives: top-dose activity, positive = re-replication, hits mostly activators; MCF 10A DNA re-replication, Hoechst nuclear intensity, 48 h; AID 624296; also: potency is read from the fitted curve at half-maximal effect; % of control where 0% means no effect; nearly all actives have a fitted effect of over 50% in size
SW480 rereplic: induces DNA re-replication in SW480 colon adenocarcinoma cells | SW480 DNA re-replication, Hoechst DNA content imaging, 48 h | Potency, µM (series often up to 46.1 µM), for inactives: at the top dose re-replication activation, usual class: activators | 340,000 compounds, 1.8% hits | AID 624297; also: potency is read from the fitted curve at half-maximal effect; % of control where 0% means no effect; nearly all actives have a fitted effect of over 55% in size
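DNA re-replication was detected as more nuclei of elevated Hoechst intensity after 48 hr exposure to compound (23 nL pinned per well of 250 cells).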
Chronic BCR inh: chronic active BCR signaling inhibition | ABC-DLBCL IkBa-CBG/CBR reporter, luminescence ratio, 4 h | Potency, µM (top dose mostly 46.1 µM), without a hit: at the top dose activity change, negative = inhibition, most hits filed as inhibitors | 340,000 compounds, 0.05% hits | AID 493014; active = well fitted inhibition curve with a large enough effect in the signal ratio, with a control signal flat, not every such curve was filed as active; inconclusive = small, poorly fitted or top-dose-only effect, or effect the other way, or a change in a side signal; the % refers to the signal ratio;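 also: potency is read from the fitted curve at half-maximal effect; plate controls were basal doxycycline-induced cells for no effect and cells given 10 µM MG132 for full effect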
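Compounds up to 46 uM were incubated four hours with TMD8 cells whose green CBG68 luciferase is fused to IkappaBalpha; red CBR luminescence normalised the signal, and concentration-effect curves were fitted to fusion, red and ratio data.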
IL-1B inflam inh: inhibitors of inflammasome signaling (IL-1 beta secretion) | THP-1 LPS/ATP IL-1B secretion, AlphaLISA, 16 h; hits give low values | activity change, % at 57.5 µM | 360,000 compounds, 4.7% hits; in the data active = activity change below about -50%; inconclusive = mostly about -30% to -49%; also: % is scaled to controls: 0 for no effect and ±100 for the full control effect
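THP-1 cells pretreated 1 hr with compounds (up to 57.5 uM final), then stimulated with LPS (250 ng/mL final) plus ATP (1.25 mM final); secreted IL-1B measured by AlphaLISA after 16 hr, decreased signal indicating inhibition.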
TDP1 cell CPT: growth inhibition of DT40 Tdp1-/-;hTDP1 cells with camptothecin (screen for TDP1 inhibitors) | chicken DT40 Tdp1-/-;hTDP1 cells + 20 nM CPT, ATP luminescence, 48 h | 420,000 compounds, 12% hits | Potency, µM (highest dose often 46.2 µM), inactives show top-dose activity change, negative = growth inhibition, actives largely listed as inhibitors | AID 686979; also: potency is read from the fitted curve at half-maximal effect; % is scaled to controls: 0 for no effect and ±100 for the full control effect; nearly all actives have a fitted effect of over 55% in size
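Chicken DT40 Tdp1-/- cells stably complemented with human TDP1 were seeded at 400 cells/well in medium containing 20 nM camptothecin, exposed to pin-transferred compounds, and grown at 37 °C for at least 48 hr. Viability was read as ATP luminescence.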
DT40 TDP1 no CPT: qHTS for Inhibitors of human tyrosyl-DNA phosphodiesterase 1 (TDP1): qHTS in cells in absence of CPT; DT40 Tdp1-/- hTDP1 cells, no CPT, ATP luminescence, 48 h; Potency, µM (titrated, usually from 46.2 µM), for inactives: at the top dose activity change, negative = growth inhibition, hits mostly inhibitors; 420,000 compounds, 15% hits; also: potency is read from the fitted curve at half-maximal effect; % is scaled to controls: 0 for no effect and ±100 for the full control effect; nearly all actives have a fitted effect of over 55% in size
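Growth kinetics read by CellTiter-Glo luminescence after ≥48 hr at 37 °C. Cells: DT40 Tdp1-/- stably carrying human TDP1, 400 per well, compound exposure in the absence of CPT (DMSO vehicle).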
* hit, by the source's call; ? = inconclusive; . = not tested or not shown; ! = a repeat was not active; [ ] = another dose, or the depositor's remark. A selection: hits, their analogues and other compounds. The true share with any hit is near 19%. Unless noted, calls follow the shape of the dose curve; as a rule, active = well fitted curve in the direction sought with a large enough effect; inconclusive = small, poorly fitted or top-dose-only effect, or another doubt; inactive = no such curve, though single readings can be large; an effect the other way counts as inactive or inconclusive.

SMILES	MCF10A rereplic	SW480 rereplic	Chronic BCR inh	IL-1B inflam inh	TDP1 cell CPT	DT40 TDP1 no CPT
COc1cc(Cl)c(S(=O)(=O)N2CCCC2)cc1Cl	?	-14%[1.84 µM]	-1%	7	-24%	?
CCOc1ccc2nc3cc(N=Nc4ccc(N)nc4N)ccc3c(N)c2c1	13%	?	.	38	5.8µM*	2.6µM*
O=C(Nc1ccc(F)cc1)C(c1ccccc1OC(F)(F)F)N1CCN(c2cccc(C(F)(F)F)n2)CC1 (configuration not stated)	.	.	.	-2	?	?
O=C(NC1(C(F)(F)F)C(=O)Nc2c1c(=O)[nH]c(=O)n2-c1ccc(Cl)cc1)c1ccccc1F (configuration not stated)	.	.	29%	.	-15%	-17%
CCOC(=O)Cc1c(-c2cccc(Br)c2)nc2c3ccccc3ccn12	.	.	.	7	?	18µM*
Clc1ccc2c(NNc3ccccc3Cl)ccnc2c1	12%	-4%	5%	1	?	?
N#C/C(=C\c1ccc(N2CCOCC2)o1)c1nc2ccccc2[nH]1	3%	-2%	?	-21	?	23µM*
CCOC(=O)c1[nH]c2cc(OC)c(OC)cc2c1NC(=O)C(C)N1CCN(Cc2ccccc2)CC1 (configuration not stated)	?	?	?	-18	?	18µM*
COc1ccc(N=Nc2ccc(N)nc2N)cc1	1%	-4%	?	-17	-21%	-25%
CC(C)(C)c1nc(SCC(=O)NC2CCCC2)c2ccccc2n1	-6%	-9%	-2%	-62*	-24%	-25%
CCOc1ccc(S(=O)(=O)N(C)c2ccc(OCC(=O)Nc3nc4ccccc4s3)cc2)cc1	?	2%	7%	8	12µM*	9.2µM*
CCc1cc2cc(C)ccc2nc1SCC(=O)N1CCN(C(=O)c2ccco2)CC1	9%	-2%	?	-21	13µM*	21µM*
Cc1n[nH]c(=O)c2c(NC(=O)CSc3nncs3)oc(C)c12	1%	-2%	2%	22	0%	-5%
COc1ccc(-c2noc(CCC(=O)NCc3cccnc3)n2)cc1	-1%	-6%	4%	2	?	-28%
CC(Oc1ccc(F)cc1)C(=O)Nc1ccccc1N1CCCCC1 (configuration not stated)	27%	12%	8%	-12	?	16µM*
CCOc1ccc(C(=O)n2cc(C(=O)OC)c3ccccc32)cc1	?	?	0%	2	?	13µM*
CCOc1ccccc1NC(=O)c1c(NCc2ccc(OC)c(OC)c2OC)sc2c1CCC(C)C2 (configuration not stated)	.	.	?	.	?	18µM*
O=C(CSc1nnc(Cc2cccs2)n1Cc1ccco1)Nc1cc(Cl)cc(Cl)c1	?	-1%	?	?	26µM*	?
Cc1nn2c(-c3cccc(NC(=O)c4ccco4)c3)nnc2c2ccccc12	?	5%	?	?	21µM*	21µM*
COc1cc(-c2ccno2)ccc1S(=O)(=O)N1CCN(c2ccc(F)cc2)CC1	.	.	-1%	.	?	7.3µM*
Brc1cccc(Cn2c(-c3cncs3)nc3ccccc32)c1	27%	2%	2%	21	?	-29%
CC(=O)NC(CC(=O)OC(C)C(=O)Nc1ncc(Cl)cc1Cl)c1ccccc1 (configuration not stated)	-4%	1%	4%	0	19%	2%
O=C(Nc1ccc(-n2nncc2-c2ccccc2)cc1)c1cccc(F)c1	.	.	4%	.	?	?
COc1ccc(-n2nc3ccc(N)cc3n2)cc1Cl	?	21µM*	0%	-16	-12%	?
Cc1ccc2oc(=O)c3cc(C(=O)NCCCN4CCc5ccccc5C4)sc3c2c1	0%	4%	1%	3	18µM*	?
SMILES	MCF10A rereplic	SW480 rereplic	Chronic BCR inh	IL-1B inflam inh	TDP1 cell CPT	DT40 TDP1 no CPT
Cc1ccc(Nc2nc3ccccc3s2)c(C)c1	?	-2%	?	-62*	?	?
COc1cccc(OCCn2cc(/C=N/NC(=O)c3ccncc3)c3ccccc32)c1	?	2%	?	-29	?	?
Cc1ccc(NC(=O)CSc2nnc(-c3ccc([N+](=O)[O-])cc3)o2)c(C)c1	.	.	.	.	-20%	-20%
Cc1nn(-c2ccc3nnc(C)n3n2)c(C)c1CCC(=O)Nc1ccc(OC(F)(F)F)cc1	.	.	.	.	12µM*	23µM*
CC(=O)N1CCN(c2ccc([N+](=O)[O-])c(-n3nc(C)cc3C)c2)CC1	6%	-3%	0%	0	-6%	-3%
CCOC(=O)c1c(C)n(-c2ccccc2)c2ccc(OC(=O)c3cc(OC)cc(OC)c3)cc12	.	.	.	.	?	21µM*
Cc1c(O)c(CN2CCCC2)cc2c3c(c(=O)oc12)CCC3	16%	-3%	?	7	0%	-6%
Cc1ccc(O)c(C(=O)C=Cc2ccccc2)c1	?	?	.	-101*	?	21µM*
Cc1csc2c(N3CCN(C(=O)Nc4ccc(OC(F)(F)F)cc4)CC3)ncnc12	?	-8%	-13%	-70*	10µM*	18µM*
N#Cc1ccc(OCC(=O)Nc2cccc(S(=O)(=O)NC3=NCCCCC3)c2)cc1	-2%	-4%	8%	4	?	?
COC(=O)[C@@H](Cc1ccccc1)NC(=O)[C@H]1CCC(=O)N1C(=O)OCc1ccccc1	-15%	-3%	-3%	?	-19%	-5%
O=C(c1cc(=O)[nH]c2ccccc12)N1CCN(c2ccccc2)CC1	2%	-17%	-10%	?	2%	-3%
COc1ccc(NC(=O)C2=Cc3cccc(OC)c3OC2)cc1	-4%	-3%	?	-5	-5%	?
CCS(=O)(=O)CCSC1OC(COC(C)=O)C(OC(C)=O)C(OC(C)=O)C1OC(C)=O (configuration not stated)	-3%	-7%	4%	10	-3%	-17%
OC(c1ccc(CN2CCCCC2)cc1)c1ncc(-c2ccccc2F)[nH]1 (configuration not stated)	.	.	.	-3	2%	-9%
COc1ccc(OC)c(NS(=O)(=O)c2cc3c4c(c2)CCN4C(=O)CC3)c1	3%	-5%	-7%	7	-18%	-14%
O=C(NCc1ccncc1)C1Cc2c(-c3ccccc3Oc3ccccc3)ccnc2O1 (configuration not stated)	.	.	.	-59*	13µM*	16µM*
